The values below come from PubChem BioAssay (NCATS).

SMILES strings stand for the structures. Inconclusive results are not listed. The source made the active and inactive calls. Unless noted, calls follow the shape of the dose curve; as a rule, active = well fitted curve in either direction with a large enough effect (not every such curve was filed as active); inconclusive = small, poorly fitted or top-dose-only effect, or another doubt; inactive = flat fitted curve, though single readings scatter.

Test system in the first assay: not listed separately
Kind of assay: Stat Signaling Pathway (AID 446).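 Also: ME-180 cervical cancer cells given 40 pM IL-6 alongside compound; SIE-controlled beta-lactamase reporter measured as 460/530 nm FRET emission ratio; % is scaled to controls: 0 for no effect and ±100 for the full control effect.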 To be noted: ME-180 (cervical carcinoma) SIE beta-lactamase reporter, IL-6 stimulated, 5 h; at 7.69 µM (top of the series) unless noted. In outline:
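Compound effects on IL-6-induced STAT reporter activity were measured in ME-180 cells. After overnight culture, cells were co-treated with 40 pM IL-6 for 5 hrs before beta-lactamase substrate loading at room temperature.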
As to `Cc1nc2cnc(N3CCOCC3)nc2n(C[C@H]2CCCO2)c1=O`, the activity, negative = inhibition is -8.29% (inactive).
On the same count and under the same terms, next, `CN(C)Cc1ccccc1-c1nc(NCc2cccs2)c2ccccc2n1`: 15.6% (inactive); `N#Cc1cccc(-c2nc3cnc(N4CCOCC4)nc3n(C[C@H]3CCCO3)c2=O)c1`: 6.63% (inactive); `COc1ccc(-c2nc3cnc(Nc4cccc(OC)c4)nc3n(C3CC3)c2=O)cc1`: 25.2% (inactive).
As to `CN(C)c1ncc2nc(-c3cn(C)c4ccccc34)c(=O)n(C[C@H]3CCCO3)c2n1`, the activity, negative = inhibition was -10.1% (inactive).
As for `CN(C)c1ccc(-c2cc(Nc3ccc(F)cc3)ncn2)cc1`, the activity, negative = inhibition was -12% (inactive).
On to `COc1ncc2nc(C)c(=O)n(C3CC3)c2n1`, for which the activity, negative = inhibition was -11.2% (inactive).
The same measure, in the same setting: next, `CN(C)Cc1ccccc1-c1cc(N(C)Cc2ccco2)ncn1`: -3.48% (inactive).
As for `CN(Cc1ccco1)c1ncncc1-c1ccccc1Cl`, the activity, negative = inhibition was 3.72% (inactive).
On the same count and under the same terms, next, `CN1CCN(c2ncc3ncc(=O)n(C[C@H]4CCCO4)c3n2)CC1`: -20.2% (inactive); `COCCn1c(=O)c(C)nc2cnc(Oc3ccc(OC)cc3)nc21`: -8.21% (inactive).
On the same count and under the same terms, as for `CN(Cc1ccco1)c1ncncc1-c1ccoc1`, the figure is -2% (inactive).
Same read-out and setting: next, `c1ccc(Nc2cc(-c3ccoc3)ncn2)cc1`: -2.05% (inactive).
`FC(F)(F)c1ccccc1-c1cc(NCc2ccccc2)ncn1`: the activity, negative = inhibition was 4.93% (inactive).
The same measure, in the same setting: as for `Cc1nc2cnc(N(C)C)nc2n(C[C@H]2CCCO2)c1=O`, the figure is -0.622% (inactive); as for `O=c1c(CCc2ccccc2)nc2cnc(N3CCOCC3)nc2n1Cc1cccs1`, 2.46% (inactive).
Still for that read-out and setting: as for `Cn1c(=O)c(-c2cc(F)cc(F)c2)nc2cnc(N3CCOCC3)nc21`, the figure is -1.78% (inactive).
On the same count and under the same terms, as for `O=c1cnc2cnc(N3CCOCC3)nc2n1CCc1ccccc1`, the figure is -10.2% (inactive); as for `Cc1ccccc1-c1cc(N(C)C)ncn1`, 7.1% (inactive).
Turning to `CCNc1ncc2ncc(=O)n(C3CC3)c2n1`, the activity, negative = inhibition was -6.01% (inactive).
For the compound `COc1ncc2nc(-c3ccc(F)cc3)c(=O)n(C3CC3)c2n1`, the activity, negative = inhibition was -4.24% (inactive).
On the same count and under the same terms, as for `COc1ccc(-n2c(=O)c(-c3cccs3)nc3cnc(N(C)C)nc32)cc1`, the figure is -9.54% (inactive); as for `Fc1ccc(Nc2ncncc2-c2ccccc2C(F)(F)F)cc1`, 23.6% (inactive).
Still for that read-out and setting: next, `CN(C)c1ncnc2ccc(-c3cccnc3)cc12`: 9.76% (inactive); `Cc1noc(C)c1-c1ccc2ncnc(N(C)C)c2c1`: -14.9% (inactive).
For `Cn1c(=O)c(-c2ccc(Cl)cc2)nc2cnc(Nc3ccccc3)nc21`, the activity, negative = inhibition is -6.29% (inactive).
Regarding `CN1CCN(c2cc(-c3ccoc3)ncn2)CC1`, the activity, negative = inhibition is 8.56% (inactive).
On the same count and under the same terms, next, `COCCNc1nc(-c2ccccc2OC)nc2ccccc12`: 7.08% (inactive).
Same read-out and setting: as for `CN(Cc1ccco1)c1ncncc1-c1cccc(C#N)c1`, the figure is 7.25% (inactive); as for `Cc1nc2cnc(N3CCN(C)CC3)nc2n(CCC#N)c1=O`, -9.15% (inactive); as for `COc1ccc(Oc2ncc3nc(C)c(=O)n(Cc4cccc(OC)c4)c3n2)cc1`, -8.96% (inactive).
Same read-out and setting: next, `COCCn1c(=O)c(-c2ccc(Cl)cc2)nc2cnc(Oc3cccc(Cl)c3)nc21`: -8.1% (inactive).

For a further assay, the target named is Glucocorticoid receptor (Homo sapiens) (UniProt P04150). The assay is described as follows: GR-GFP Redistribution (AID 450;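 active = compounds whose dose series gives a full or clear partial fitted curve of increased nuclear translocation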; also: potency is read from the fitted curve at half-maximal effect). To be noted: U2OS GR-GFP nuclear translocation, laser cytometry, 2 h.
Glucocorticoid receptor (Homo sapiens), sequence (P04150 whole entry, looked up): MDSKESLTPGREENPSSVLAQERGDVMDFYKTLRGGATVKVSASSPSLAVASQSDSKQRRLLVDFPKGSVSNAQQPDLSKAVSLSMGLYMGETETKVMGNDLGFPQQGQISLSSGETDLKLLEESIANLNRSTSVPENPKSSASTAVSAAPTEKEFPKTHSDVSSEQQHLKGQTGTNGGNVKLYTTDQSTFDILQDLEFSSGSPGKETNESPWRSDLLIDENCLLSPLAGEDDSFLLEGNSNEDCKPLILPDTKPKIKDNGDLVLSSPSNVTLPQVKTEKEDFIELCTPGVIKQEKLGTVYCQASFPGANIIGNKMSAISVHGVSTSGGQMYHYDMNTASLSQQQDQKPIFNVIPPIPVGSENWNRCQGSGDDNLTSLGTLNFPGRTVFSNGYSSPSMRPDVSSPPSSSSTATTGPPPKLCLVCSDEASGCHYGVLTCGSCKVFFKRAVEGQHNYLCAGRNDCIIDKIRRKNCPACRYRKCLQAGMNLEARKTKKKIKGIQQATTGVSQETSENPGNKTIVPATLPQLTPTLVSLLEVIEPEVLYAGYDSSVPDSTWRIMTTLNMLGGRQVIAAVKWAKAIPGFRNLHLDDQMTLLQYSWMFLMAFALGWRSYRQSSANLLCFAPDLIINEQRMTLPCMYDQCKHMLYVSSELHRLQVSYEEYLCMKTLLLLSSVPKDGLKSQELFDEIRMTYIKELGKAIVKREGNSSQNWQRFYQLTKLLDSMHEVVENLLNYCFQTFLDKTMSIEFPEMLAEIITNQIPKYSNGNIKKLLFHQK
On to `Cc1nc2cnc(N3CCOCC3)nc2n(C[C@H]2CCCO2)c1=O`, for which the Potency was > 9.22 µM (inactive).
On the same count and under the same terms, next, `CN(C)c1ncc2nc(-c3ccccc3)c(=O)n(-c3ccccc3)c2n1`: > 9.22 µM (inactive).
With `N#Cc1cccc(-c2nc3cnc(N4CCOCC4)nc3n(C[C@H]3CCCO3)c2=O)c1`, the Potency was > 9.22 µM (inactive).
The same measure, in the same setting: next, `COc1ccc(-c2nc3cnc(Nc4cccc(OC)c4)nc3n(C3CC3)c2=O)cc1`: > 9.22 µM (inactive); `CN(C)c1ncc2nc(-c3cn(C)c4ccccc34)c(=O)n(C[C@H]3CCCO3)c2n1`: > 9.22 µM (inactive); `COc1ncc2nc(C)c(=O)n(C3CC3)c2n1`: > 9.22 µM (inactive).
As to `CN(C)Cc1ccccc1-c1cc(N(C)Cc2ccco2)ncn1`, the Potency is > 46 µM (inactive).
Turning to `CN1CCN(c2ncc3ncc(=O)n(C[C@H]4CCCO4)c3n2)CC1`, the Potency is > 9.22 µM (inactive).
Still for that read-out and setting: next, `CN1CCN(c2ncc3nc(-c4cc(F)cc(F)c4)c(=O)n(C4CC4)c3n2)CC1`: > 9.22 µM (inactive).
Still for that read-out and setting: as for `COCCn1c(=O)c(C)nc2cnc(Oc3ccc(OC)cc3)nc21`, the figure is > 9.22 µM (inactive); as for `CCNc1ncc2nc(-c3cn(C)c4ccccc34)c(=O)n(Cc3cccc(OC)c3)c2n1`, > 9.22 µM (inactive); as for `Cn1c(=O)c(-c2cccs2)nc2cnc(OCc3ccccc3)nc21`, > 9.22 µM (inactive).
On the same count and under the same terms, next, `FC(F)(F)c1ccccc1-c1cc(NCc2ccccc2)ncn1`: > 46 µM (inactive); `Cc1nc2cnc(N(C)C)nc2n(C[C@H]2CCCO2)c1=O`: > 9.22 µM (inactive).
As for `O=c1c(CCc2ccccc2)nc2cnc(N3CCOCC3)nc2n1Cc1cccs1`, the Potency was > 9.22 µM (inactive).
Still for that read-out and setting: next, `O=c1cnc2cnc(N3CCOCC3)nc2n1CCc1ccccc1`: > 9.22 µM (inactive).
On the same count and under the same terms, as for `Cc1ccccc1-c1cc(N(C)C)ncn1`, the figure is > 46 µM (inactive).
Consider `CCNc1ncc2ncc(=O)n(C3CC3)c2n1`, for which the Potency is > 9.22 µM (inactive).
`COCCn1c(=O)c(-c2cc(F)cc(F)c2)nc2cnc(N3CCOCC3)nc21`: the Potency was > 9.22 µM (inactive).
On the same count and under the same terms, as for `O=c1c(-c2ccc(F)cc2)nc2cnc(N3CCNCC3)nc2n1Cc1ccc(F)cc1`, the figure is > 9.22 µM (inactive); as for `COc1ncc2nc(-c3ccc(F)cc3)c(=O)n(C3CC3)c2n1`, > 9.22 µM (inactive).
Same read-out and setting: as for `Fc1ccc(Nc2ncncc2-c2ccccc2C(F)(F)F)cc1`, the figure is > 46 µM (inactive).
On the same count and under the same terms, as for `CN(C)c1ncnc2ccc(-c3cccnc3)cc12`, the figure is > 46 µM (inactive); as for `Cc1noc(C)c1-c1ccc2ncnc(N(C)C)c2c1`, > 46 µM (inactive); as for `Cn1c(=O)c(-c2ccc(Cl)cc2)nc2cnc(Nc3ccccc3)nc21`, > 9.22 µM (inactive).
`CN1CCN(c2ncc3nc(-c4ccc(Cl)cc4)c(=O)n(Cc4cccs4)c3n2)CC1`: the Potency was > 9.22 µM (inactive).
`CN1CCN(c2cc(-c3ccoc3)ncn2)CC1`: the Potency is > 46 µM (inactive).
For the compound `COCCNc1nc(-c2ccccc2OC)nc2ccccc12`, the Potency is > 46 µM (inactive).
For the compound `CN(Cc1ccco1)c1ncncc1-c1cccc(C#N)c1`, the Potency was > 46 µM (inactive).
Still for that read-out and setting: next, `COc1ccc(Oc2ncc3nc(C)c(=O)n(Cc4cccc(OC)c4)c3n2)cc1`: > 9.22 µM (inactive).
As for `COCCn1c(=O)c(-c2ccc(Cl)cc2)nc2cnc(Oc3cccc(Cl)c3)nc21`, the Potency is > 9.22 µM (inactive).
